# In PubChem BioAssay:
# Where “and” joins values, the source holds several entries; their conditions need not be identical. Identical values can stand only once. Records with an inconclusive call do not appear. For some of these results: Entries with a potency or affinity are not part of this list. Calls of active or inactive are those of the source. Unless noted, no rule for the calls is given here.
# Experiments:
# [1] = target: ATP-dependent translocase ABCB1 (Homo sapiens) (UniProt P08183); experiment: P-glycoprotein substrate transport blockade – cell-based (AID 377; in the data active = fluorescence slope change above about 50%); settings: MDR1-expressing cells, fluorescent substrate accumulation slope; stronger effect = higher value; concentration not given here
# [2] = blockers of polyQ-driven CASP3 activation – cell-based (AID 1583); settings: polyglutamine-induced caspase-3 activation, cell assay; stronger effect = higher value;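 tested at 10 µM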
# [3] = yeast 75Q aggregation reduction – 75Q-TubU reporter (AID 1593); settings: Yeast 75Q polyglutamine aggregation reporter
# [4] = restoration of touch response, mutant HTT neurons – whole organism, C. elegans mechanosensory neurons, N-terminal huntingtin (AID 1599); settings: C. elegans polyQ-huntingtin mechanosensory neurons, stronger effect = higher value
# [5] = blockers of cytochrome c efflux from mitochondria – biochemical, purified mitochondria (AID 1603); settings: stronger effect = lower value;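 also: mouse liver mitochondria challenged with calcium chloride; signal normalized to the plate average as 100%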
# [6] = polyglutamine aggregate formation blockers (AID 1604); settings: polyglutamine-induced protein aggregation inhibition assay; stronger effect = higher value; tested at 2.5 µM
# [7] = glutamate transport activators, MN-1 cells, MN-1 cell line (AID 1612); settings: MN-1 motor neuron cells, stronger effect = higher value;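 also: tested at 1 µM final; 0% = mean of DMSO vehicle wells on each plate; positive means more glutamate uptake than control and negative means less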
# [8] = GFP-Q80 aggregate reduction, neuronal-like cells, cell-based, NGF-treated PC12, GFPQ80 (AID 1614); settings: PC12 NGF-treated GFP-polyQ80 inclusion reduction;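 also: lower means fewer inclusions and 0 means no inclusions at all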
# [9] = 75Q-TubH aggregate inhibition, S. cerevisiae, yeast (AID 1616); settings: S. cerevisiae 75Q-TubH polyglutamine aggregation suppression; stronger effect = higher value
# [10] = compounds altering circadian rhythm period length – cell-based, LOPAC library, luminescence reporter (AID 2774); settings: circadian reporter cells, at 7 µM, actives lie on both sides;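 also: values are relative to mean of DMSO wells on each plate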
# [11] = compounds altering viability of human ES cells (AID 493140); settings: human embryonic stem cell survival screen; stronger effect = higher value;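 also: cells exposed to compounds for four days before counting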
# Sequence of ATP-dependent translocase ABCB1 (Homo sapiens) (P08183 whole entry, looked up): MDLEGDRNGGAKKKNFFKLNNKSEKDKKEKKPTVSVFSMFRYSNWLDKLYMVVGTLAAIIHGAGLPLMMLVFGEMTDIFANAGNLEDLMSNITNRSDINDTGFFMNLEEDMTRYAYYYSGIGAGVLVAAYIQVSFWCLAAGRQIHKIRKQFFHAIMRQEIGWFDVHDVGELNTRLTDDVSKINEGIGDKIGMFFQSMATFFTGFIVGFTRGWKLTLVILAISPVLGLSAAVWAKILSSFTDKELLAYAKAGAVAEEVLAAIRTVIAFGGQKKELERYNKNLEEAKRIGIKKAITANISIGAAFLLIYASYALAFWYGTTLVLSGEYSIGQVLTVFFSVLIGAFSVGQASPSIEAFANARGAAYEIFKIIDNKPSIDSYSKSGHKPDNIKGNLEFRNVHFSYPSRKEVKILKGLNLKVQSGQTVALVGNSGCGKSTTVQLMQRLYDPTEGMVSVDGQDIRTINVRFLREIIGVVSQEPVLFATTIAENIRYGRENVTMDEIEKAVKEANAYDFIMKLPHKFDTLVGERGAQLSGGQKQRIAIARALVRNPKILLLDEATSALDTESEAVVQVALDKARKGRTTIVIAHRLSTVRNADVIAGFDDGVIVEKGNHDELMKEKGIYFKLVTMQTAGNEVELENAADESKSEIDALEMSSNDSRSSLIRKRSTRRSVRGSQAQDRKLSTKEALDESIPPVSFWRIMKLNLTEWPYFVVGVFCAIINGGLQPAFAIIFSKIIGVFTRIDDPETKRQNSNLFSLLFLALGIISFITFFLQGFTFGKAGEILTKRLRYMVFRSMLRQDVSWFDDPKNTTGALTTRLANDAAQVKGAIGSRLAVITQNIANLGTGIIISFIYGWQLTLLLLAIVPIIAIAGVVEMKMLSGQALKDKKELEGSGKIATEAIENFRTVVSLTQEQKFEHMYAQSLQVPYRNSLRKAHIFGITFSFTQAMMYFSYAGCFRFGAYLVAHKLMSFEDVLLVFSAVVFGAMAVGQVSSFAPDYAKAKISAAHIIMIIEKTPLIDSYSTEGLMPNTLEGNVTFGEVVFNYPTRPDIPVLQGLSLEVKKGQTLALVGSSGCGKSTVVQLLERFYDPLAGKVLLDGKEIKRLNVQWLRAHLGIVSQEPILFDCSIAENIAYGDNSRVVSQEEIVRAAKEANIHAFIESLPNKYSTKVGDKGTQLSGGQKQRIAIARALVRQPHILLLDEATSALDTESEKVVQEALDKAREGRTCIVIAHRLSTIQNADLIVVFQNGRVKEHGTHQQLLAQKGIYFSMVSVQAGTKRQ
Structure (SMILES),fluorescence slope change [1],inhibition [2],score [3],rescue above control [4],cytochrome c release ratio [5],inhibition of aggregation [6],glutamate uptake change [7],inclusion score [8],aggregation suppression score [9],period change [10],survival [11]
C[C@](N)(Cc1ccc(O)c(O)c1)C(=O)O,52.1% (active),10.4%,1.25,10.7,1.01,31.7%,33%,2,1.39,-0.07 h (inactive),3.58 (inactive)
CCN(CC)CCNC(=O)c1cc(Cl)c(N)cc1OC,27.9% (inactive),-5.58%,1.42,-6.22,1.15,25.8%,-0.01%,2,1.2,-0.015 h (inactive),14.7 (inactive)
C[N+](C)(C)CCCCCC[N+](C)(C)C,,1.59%,1.14,-10.3,0.92,72.2%,11.7%,2,1.28,-0.005 hour (inactive) and -0.2 hour (inactive),12.8 (inactive)
O=C(O)c1cccnc1Nc1cccc(C(F)(F)F)c1,,18.6%,-0.01,7.18,0.87,-18.2%,6.09%,1,0.0604,0.085 h (inactive),22.6 (inactive)
CC[N+](CC)(CC)CCOc1cccc(OCC[N+](CC)(CC)CC)c1OCC[N+](CC)(CC)CC,,2.37%,1.11,4.9,1.78,83.6%,40.5%,2,1.15,0 h (inactive),28.5 (inactive)
Cc1cccc(C)c1OCC(C)N (configuration not stated),24.1% (inactive),-1.28%,1.39,0.83,0.86,45.1%,6.77%,2,1.44,0.025 h (inactive),21.7 (inactive)
NNc1nncc2ccccc12,71.4% (active),24%,1.45,-2.16,0.9,-30.3%,4.84%,2,1.4,0.12 h (inactive),18.2 (inactive)
Cc1nnc(SCC2=C(C(=O)O)N3C(=O)[C@@H](NC(=O)Cn4cnnn4)[C@H]3SC2)s1,-6.8% (inactive),0.61%,1.27,4.54,0.92,13.4%,0.76%,2,1.05,-0.065 h (inactive),2.58 (inactive)
Cn1cnc2c1c(=O)[nH]c(=O)n2C,,30.4%,1.43,-0.5,0.76,28.1%,-19.3%,1.5,1.09,-0.055 h (inactive),3.33 (inactive)
N[C@@H](Cc1ccc(O)c(O)c1)C(=O)O,,-16.6%,1.55,6.71,0.96,83.3%,-2.7%,2,1.67,0.105 h (inactive),9.67 (inactive)
CN(C)CCOC(=O)COc1ccc(Cl)cc1,-15.2% (inactive),6.84%,1.08,-6.72,0.96,83.1%,-7.05%,2,1.56,-0.09 h (inactive),8.75 (inactive)
CN(C)[C@@H]1C(=O)C(C(N)=O)=C(O)[C@@]2(O)C(=O)C3=C(O)c4c(O)ccc(Cl)c4[C@@H](O)[C@H]3C[C@@H]12,2.1% (inactive),13.2%,0.8,0,2.6,27.8%,0.55%,0,0.533,0.065 h (inactive),2.92 (inactive)
CS(=O)(=O)Nc1ccc([N+](=O)[O-])cc1Oc1ccccc1,50.2% (active),6.83%,0.85,3.29,3.47,42.5%,-10.7%,2,0.728,0.17 h (inactive),16.8 (inactive)
CCN(CC)CCOCCOC(=O)C1(c2ccccc2)CCCC1,,-3.33%,1.27,-4.04,0.8,94.4%,7.48%,1.5,1.37,0.125 h (inactive),5.08 (inactive)
CC(=O)Oc1ccccc1C(=O)O,,-10.2%,1.29,9.45,1.35,61.5%,9.8%,2,1.28,-0.135 h (inactive),
O=C1NCC2(CCN(CCc3ccccc3)CC2)O1,54.1% (active),-2.12%,1.22,-3.96,1.11,88.9%,-8.17%,2,1.64,0 h (inactive),18.8 (inactive)
Nc1ccc(S(=O)(=O)Nc2ccnn2-c2ccccc2)cc1,,-0.92%,1.43,-6.57,0.99,4.55%,16.6%,2,0.956,0.065 h (inactive),28 (inactive)
O=C(O)CCCCCCCC(=O)O,,-26.7%,1.02,10.4,1.16,79.6%,4.35%,2,0.919,0.115 h (inactive),
COc1ccc(CCN(C)CCCC(C#N)(c2ccc(OC)c(OC)c2)C(C)C)cc1OC (configuration not stated),,15.1%,1.28,2.45,0.62,62.8%,24.7%,2,1.45,0.12 h (inactive),22.4 (inactive)
Cn1c(=O)c2c(ncn2CCO)n(C)c1=O,50.2% (active),-0.98%,1.29,-7.41,1.08,56.7%,2.77%,2,1.2,,29.2 (inactive)
COc1cnc(NS(=O)(=O)c2ccc(N)cc2)nc1,9.5% (inactive),4.47%,1.34,-2.23,0.79,77.5%,-0.58%,2,1.45,,4.42 (inactive)
Cc1ccccc1OCC(O)CO (configuration not stated),59.3% (active),20.6%,1.31,-6.62,1.09,70.4%,18.9%,2,1.74,,11.9 (inactive)
CCO/C([O-])=N/c1c[n+](N2CCOCC2)no1,,-3.16%,1.13,3.21,0.83,36.6%,3.92%,2,1.23,0.065 h (inactive),4.75 (inactive)
CN1CCOC(c2ccccc2)c2ccccc2C1 (configuration not stated),5.9% (inactive),4.24%,1.08,-6.88,0.83,74.7%,0.43%,1.5,1.44,,21.3 (inactive)
